Source: PubChem BioAssay
Rows were chosen to be rich in hits. Some 6.7% of all compounds tested hit in one or more screens of this group.
Pf Dd2 inh: P. falciparum Dd2 growth inhibitors, primary screen, SYBR Green fluorescence, single dose replicates; 72 h; active compounds read low; activity change, % at 10 µM; 2.3% of 94,000 active; AID 1159554, 2015; in the data active means activity change below about -80%; inconclusive means no clear call, values can overlap the other calls
C diff growth: C. difficile growth inhibitors, primary screen, HTS; Clostridium difficile clinical isolate growth, OD600, 24 h; active compounds read low; growth activity, negative = inhibition, % at 16 µg/mL (by protocol); 0.25% of 86,000 active; AID 1259249, 2017;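 active means mean growth activity at or below -80% and every replicate also at or below -80%; inconclusive means mean at or below -80% but some replicate above -80%; inactive means mean growth activity above -80%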;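 further: 0% = DMSO wells and -100% = levofloxacin 16 µg/mL wells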
T cruzi growth-1: T. cruzi intracellular proliferation inhibitors, primary screen, cell-based, beta-gal Tulahuen parasites, NIH3T3 host, luminescence; 5.9% of 77,000 active; inhibition, % at 8.34 µM; T. cruzi beta-gal in NIH3T3, GalScreen luminescence, 90 h;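 active means mean inhibition above about 93%, with at least 55% of replicates each passing it, limit read from the data, passing the limit was not always enough; inconclusive means only one of those two conditions holds; inactive means neither condition holds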
T cruzi growth-2: T. cruzi intracellular proliferation inhibitors, confirmation, cell-based, NIH3T3 host, beta-gal parasite, luminescence, cherry-pick; inhibition, % at 8.35 µM; shares compounds with T cruzi growth-1; AID 651739, 2012; T. cruzi beta-gal in NIH3T3, GalScreen luminescence, 90 h; 72% of 5,600 active;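 active means mean replicate inhibition above about 95% and at least 55% of replicates individually reaching it, limit read from the data; inconclusive means only one of the two criteria is met; inactive means neither criterion is met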
T cruzi growth-3: inhibitors of intracellular T. cruzi replication, confirmation, NIH3T3 host cells, beta-gal parasites, cherry-pick, set 2. 21% of 5,600 active. inhibition, % at 2.09 µM. shares compounds with T cruzi growth-1. T. cruzi beta-gal in NIH3T3, GalScreen luminescence, 90 h. AID 651740, 2012;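 active means mean inhibition above about 95%, with at least 55% of replicates also reaching it, limit read from the data; inconclusive means meets just one of the two conditions; inactive means meets neither condition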;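 further: plate controls were neutral control median for no effect and positive control median for full effect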
3T3 cytotox: cytotoxicity in mouse NIH/3T3 fibroblasts, confirmation, cytotoxicity control for T. cruzi proliferation inhibitor project, cell-based, cherry-pick, single point | NIH/3T3 viability, CellTiter-Glo ATP luminescence, 90 h | shares compounds with T cruzi growth-1 | cytotoxicity (signal decrease), % at 8.35 µM | 14% of 5,600 active;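 active means mean signal decrease across replicates above about 35% based on untreated-well scatter, with enough replicates individually passing, limit read from the data; inconclusive means no rule stated though some were filed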;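 further: 0% = median of neutral control wells and 100% = median of positive control wells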
3T3 cytotox 2: NIH/3T3 fibroblast cytotoxicity, confirmation, cytotoxicity control, cell-based, cherry-pick, single point, set 2. 56% of 5,600 active. NIH/3T3 viability, CellTiter-Glo ATP luminescence, 90 h. inhibition, % at 24.9 µM. AID 651744, 2012. shares compounds with T cruzi growth-1;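 active means mean loss of cell viability signal at or above a set limit, and enough replicates individually reaching it; inconclusive means meets only the mean limit or only the replicate share; inactive means meets neither condition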;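 further: 0% = median of neutral control wells and 100% = median of positive control wells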
The depositor's hits bear a star; u = inconclusive; x = no result given.

SMILES | Pf Dd2 inh | C diff growth | T cruzi growth-1 | T cruzi growth-2 | T cruzi growth-3 | 3T3 cytotox | 3T3 cytotox 2
N#C[C@H]1N[C@H](CO)[C@H]1c1ccc(C#Cc2cccnc2)cc1 | -41 | -8 | 79 | x | x | x | x
COc1ccc(CNC(=O)C[C@@H]2CC[C@H](NC(=O)c3ccc4c(c3)OCO4)[C@@H](CO)O2)cc1 | -5 | -3 | -4 | x | x | x | x
C[C@H](CO)N1C[C@H](C)[C@H](CN(C)S(=O)(=O)c2cn(C)cn2)Oc2ccc(NC(=O)NC3CCCCC3)cc2CC1=O | 26 | 5 | 7 | x | x | x | x
Cc1noc(C)c1NC(=O)N(C)C[C@@H]1OCc2ccccc2-c2c(n(C)c3ccccc23)C(=O)N([C@@H](C)CO)C[C@H]1C | 38 | 1 | -51 | x | x | x | x
C[C@@H]1CN([C@H](C)CO)C(=O)c2cc(NS(=O)(=O)c3ccc(Cl)cc3)ccc2O[C@@H](C)CCCCO[C@@H]1CN(C)C(=O)NC1CCCCC1 | 2 | 7 | 93 | x | x | x | x
Cc1cccc(-c2ccc([C@H]3[C@@H](CO)N4C(=O)CN(C(=O)c5cccnc5)C[C@@H]34)cc2)c1 | -27 | -1 | x | x | x | x | x
CC(C)NC(=O)N(C)C[C@H]1OCCCC[C@@H](C)Oc2ccc(NS(C)(=O)=O)cc2C(=O)N([C@@H](C)CO)C[C@@H]1C | 10 | x | 10 | x | x | x | x
C[C@@H]1CN([C@@H](C)CO)S(=O)(=O)c2ccc(-c3cncnc3)cc2O[C@@H]1CN(C)C(=O)C1CCCCC1 | -8 | 0 | x | x | x | x | x
COCC#Cc1ccc2c(c1)O[C@@H](CN(C)C(=O)c1ccccc1F)[C@@H](C)CN([C@H](C)CO)S2(=O)=O | -47 | 2 | 28 | x | x | x | x
COc1ccccc1C(=O)N1C[C@H]2[C@@H](c3ccccc31)[C@H](CO)N2C(=O)C1CCOCC1 | 2 | 6 | 32 | x | x | x | x
O=C(Nc1cccc(F)c1)N1CCCCN2[C@@H](CO)[C@@H](c3ccc(C#Cc4cccnc4)cc3)[C@@H]2C1 | -72 | 34 | 100* | 106* | 100* | 59* | 103*
OC[C@H]1CC[C@@H]2O[C@H](CCc3ccc(C#Cc4ccccc4)cc3)[C@@H](n3cc(-c4ccccc4)nn3)C[C@@H]2O1 | -69 | 3 | x | x | x | x | x
OC[C@H]1[C@@H](c2ccc(C#Cc3cccnc3)cc2)[C@@H]2CN(Cc3ccccc3F)CCCCN12 | -74 | 20 | 111* | 96* | u | 36* | 104*
COc1ccc(S(=O)(=O)N(C)C[C@@H]2OCCCC[C@H](C)Oc3ccc(NS(=O)(=O)c4ccc(F)cc4)cc3C(=O)N([C@@H](C)CO)C[C@H]2C)cc1 | -44 | 5 | 105* | 109* | 40 | -15 | 5
C[C@@H](O)C#Cc1ccc([C@@H]2[C@@H](CO)N3CCCCN(S(=O)(=O)c4ccccc4)C[C@@H]23)cc1 | -6 | -10 | 117* | 41 | 9 | 10 | 26*
CO[C@@H]1CN(C)C(=O)c2ccc(NC(=O)C3CCOCC3)cc2OC[C@@H](C)N(Cc2nccs2)C[C@@H]1C | 31 | x | -37 | x | x | x | x
O=C(C[C@H]1CC[C@H]2[C@@H](COC[C@@H](O)CN2CCC(F)(F)F)O1)NCc1ccc(Oc2ccccc2)cc1 | x | 11 | 108* | 85 | 11 | 39* | 12
C[C@@H]1CCCCO[C@@H](CN(C)C(=O)Nc2ccccc2)[C@H](C)CN([C@H](C)CO)C(=O)c2cc(NC(=O)Cc3ccccc3)ccc2O1 | -38 | x | 67 | x | x | x | x
C[C@H](CO)N1C[C@H](C)[C@H](CN(C)C(=O)Nc2ccc(F)cc2)Oc2ccc(NC(=O)Nc3ccc4c(c3)OCO4)cc2C1=O | 17 | 3 | 8 | x | x | x | x
C[C@H](CO)N1C[C@H](C)[C@@H](CN(C)Cc2ccccn2)Oc2cc(-c3ccccc3)ccc2S1(=O)=O | -40 | -6 | 51 | x | x | x | x
C[C@@H]1CN([C@@H](C)CO)C(=O)c2c(c3ccccc3n2C)-c2ccccc2CO[C@H]1CN(C)S(=O)(=O)c1cccc(C#N)c1 | -68 | -3 | 93 | x | x | x | x
COc1ccccc1CNC(=O)C[C@H]1CC[C@H]2[C@@H](COC[C@H](O)CN2Cc2cccc(-c3ccncc3)c2)O1 | x | 2 | 120* | 98* | 79 | 3 | 24
C[C@@H]1CN([C@@H](C)CO)C(=O)c2cc(NC(=O)Nc3ccc4c(c3)OCO4)ccc2O[C@@H](C)CCCCO[C@H]1CN(C)C | 9 | 1 | 100* | 112* | 8 | -3 | 6
CO[C@H](CN(C)S(=O)(=O)c1ccc(Cl)cc1)[C@@H](C)CN(Cc1ccccc1Cl)[C@@H](C)CO | -24 | x | 94 | x | x | x | x
COc1ccc(C#Cc2ccc3c(c2)O[C@@H](CN(C)C(=O)CN2CCOCC2)[C@@H](C)CN([C@@H](C)CO)S3(=O)=O)cc1 | -78 | 8 | x | x | x | x | x
SMILES | Pf Dd2 inh | C diff growth | T cruzi growth-1 | T cruzi growth-2 | T cruzi growth-3 | 3T3 cytotox | 3T3 cytotox 2
C[C@H](CO)N1C[C@H](C)[C@@H](CN(C)Cc2ccc(Oc3ccccc3)cc2)Oc2ccc(NC(=O)Nc3cccc4ccccc34)cc2C1=O | -51 | 5 | 117* | 99* | 78 | u | 24
COc1ccc(NC(=O)N(C)C[C@H]2Oc3ccc(NS(=O)(=O)c4c(C)noc4C)cc3CC(=O)N([C@H](C)CO)C[C@H]2C)cc1 | -15 | 0 | 22 | x | x | x | x
Cc1ccc(-c2ccc3c(c2)O[C@@H](CN(C)Cc2cccnc2)[C@@H](C)CN([C@H](C)CO)S3(=O)=O)cc1 | -66 | 3 | 104* | 107* | 102* | 62* | 31*
C[C@H](CO)N1C[C@H](C)[C@H](CN(C)Cc2ccc(C(=O)O)cc2)Oc2c(NS(C)(=O)=O)cccc2C1=O | 25 | -4 | 36 | x | x | x | x
OC[C@@H]1[C@@H](c2ccc(C#CC3(O)CCCC3)cc2)[C@H]2CN(Cc3cccnc3)CCCCN12 | 7 | 3 | 119* | 80 | 36 | 13 | 23
C[C@@H]1CN([C@H](C)CO)C(=O)c2cc(NS(=O)(=O)c3ccc(F)cc3)ccc2O[C@@H](C)CCCCO[C@H]1CN(C)Cc1ccc2c(c1)OCO2 | -48 | x | 112* | 106* | 85 | 29 | 104*
C[C@@H]1CN([C@@H](C)CO)C(=O)c2cc(NS(=O)(=O)c3ccc(Cl)cc3)ccc2O[C@@H](C)CCCCO[C@H]1CN(C)S(=O)(=O)c1ccc(Cl)cc1 | -31 | -2 | 111* | 108* | 79 | 22 | -2
C[C@H]1CN([C@@H](C)CO)C(=O)c2cc(NS(=O)(=O)c3ccc(F)cc3)ccc2O[C@H]1CN(C)S(=O)(=O)c1ccc(Cl)cc1 | 4 | -4 | 34 | x | x | x | x
C/C=C/c1ccc2c(c1)O[C@@H](CN(C)C(=O)c1ccccc1)[C@H](C)CN([C@@H](C)CO)S2(=O)=O | -30 | 3 | x | x | x | x | x
C[C@@H]1CN([C@H](C)CO)S(=O)(=O)c2ccc(C#CCN(C)C)cc2O[C@@H]1CN(C)Cc1ccccc1 | -32 | -2 | 59 | x | x | x | x
